Experimental data as given in PubChem BioAssay AID449 (The Scripps Research Institute Molecular Screening Center, 2006).
In all, about 56,000 compounds went through this assay and about 320 (0.57%) were called active. The sample holds actives, similar compounds and a random draw of the others, so the mix is not that of the screen.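 How the source made its calls: active means activation above a cutoff set at the mean activation of all tested compounds plus 3 SD (cut at about 54% in these data); inactive means the rest, inconclusive results apart.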

Target: Sphingosine 1-phosphate receptor 1 (Homo sapiens) (UniProt P21453)
Assay: activation or potentiation of human S1P1 signaling – cell-based, primary and confirmation screens, CRE-bla reporter, primary screen (AID 449);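 further: forskolin at 4 µM as EC80 and the EC20 agonist is SEW2871; 100% = SEW2871 at its EC100 plus forskolin at EC80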
Conditions: S1P1 CRE-bla cells, forskolin, beta-lactamase FRET, potentiator mode, at 9.5 µM, stronger effect = higher value, 100% = saturating reference agonist, 0% = basal, S1P1 agonist co-added at EC20, 2 nM
[1] = measured here: confirmation screen, triplicate average

Sphingosine 1-phosphate receptor 1 (Homo sapiens), sequence (P21453 whole entry, looked up): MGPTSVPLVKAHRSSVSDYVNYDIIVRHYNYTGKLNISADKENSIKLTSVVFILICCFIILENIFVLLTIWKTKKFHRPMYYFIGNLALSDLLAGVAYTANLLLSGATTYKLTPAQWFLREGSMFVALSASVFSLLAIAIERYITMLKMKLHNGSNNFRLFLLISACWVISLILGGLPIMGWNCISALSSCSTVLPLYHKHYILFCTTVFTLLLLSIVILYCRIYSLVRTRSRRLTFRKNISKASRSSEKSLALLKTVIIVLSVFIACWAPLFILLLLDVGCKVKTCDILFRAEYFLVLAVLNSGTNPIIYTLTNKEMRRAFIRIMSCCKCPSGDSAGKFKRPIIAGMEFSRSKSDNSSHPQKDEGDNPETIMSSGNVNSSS

| SMILES | activation | activation [1] [%] |
| --- | --- | --- |
| O=S(=O)(NCc1ccccn1)c1ccc(F)cc1 | -21.3% (inactive) |  |
| Cc1ccc(-c2nn(-c3ccccc3)cc2CN(Cc2ccccc2)C(=O)CCC(=O)O)o1 | -15.4% (inactive) |  |
| COc1ccc(-c2nnc(SCC(=O)c3cccs3)o2)c(OC)c1 | 8.5% (inactive) |  |
| Cc1ccc(-n2ncc3c(N4CCN(c5ccc(F)cc5)CC4)ncnc32)c(C)c1 | -9.5% (inactive) |  |
| CCCN1CCN(C(=O)Cn2ncc3ccccc32)CC1 | -19.3% (inactive) |  |
| O=C(Nc1c(-c2ccccc2)nc2c(Br)cc(Br)cn12)c1ccco1 | 17.7% (inactive) |  |
| COC(=O)c1sc(NC(=O)c2ccc(OC)cc2OC)nc1C | 108% (active) | 94.2 |
| Cc1cc(/C=N/n2cnnc2)c(C)n1-c1cccc(C(=O)O)c1 | -16.1% (inactive) |  |
| Cc1cc(Cl)ccc1N1C(=O)CC(SCCC(=O)O)C1=O (centres undefined) | 15% (inactive) |  |
| O=C(O)c1cccc2c1C(=O)N(C1CCCCC1)C2 | -25.1% (inactive) |  |
| COc1ccc(C)c2sc(=NC(=O)c3ccc(C#N)cc3)n(C)c12 | -12.3% (inactive) |  |
| CCN1CCCC1CNc1ncnc2c1[nH]c1ccc(F)cc12 (centres undefined) | 4.2% (inactive) |  |
| COc1cccc(C2/C(=C(/O)c3ccc(F)cc3)C(=O)C(=O)N2CCN(C)C)c1 (centres undefined) | -5.8% (inactive) |  |
| COc1ccc(C2C(C#N)=C(N)Oc3cc(N)ccc32)cc1OC (centres undefined) | -18% (inactive) |  |
| c1ccc(-n2ncc3c2ncn2c(CSc4nc5ccccc5s4)nnc32)cc1 | -7.8% (inactive) |  |
| COc1ccc(OC)c(C(=O)c2coc3ccc(OC)cc23)c1 | 7.5% (inactive) |  |
| COCCCn1c2nc3ccccc3nc2c2c(=O)n(Cc3ccc(Cl)cc3)c(C)nc21 | 6% (inactive) |  |
| CC1(C)CC(=O)C(C=NCCC2=CCCCC2)=C(O)C1 | -14.2% (inactive) |  |
| COc1cc(-c2noc(C3CCCN(S(=O)(=O)c4cccc(Cl)c4)C3)n2)cc(OC)c1OC (centres undefined) | 91.7% (active) | 85.9 |
| Cn1c(SCC(=O)N2CCOCC2)nnc1-c1ccc(NC(=O)c2ccccc2F)cc1 | 2.6% (inactive) |  |
| O=C(CN1CCOc2ccccc21)N1CCC(Cc2ccccc2)CC1 | 6% (inactive) |  |
| COc1ccc(S(=O)(=O)N2CCN(C(=O)c3cccs3)CC2)cc1OC | 15.9% (inactive) |  |
| COc1cccc(N(CC(=O)Nc2cccc(F)c2)S(C)(=O)=O)c1 | 13.1% (inactive) |  |
| N#CCCN1CCN(S(=O)(=O)c2ccc(S(=O)(=O)NC3CCCCC3)cc2)CC1 | -9% (inactive) |  |
| COc1ccc(C2/C(=C(/O)c3ccc(OC(C)C)cc3)C(=O)C(=O)N2CCCN2CCOCC2)cc1 (centres undefined) | 10.9% (inactive) |  |
| CCCn1c(O)c(CN2CCCC(C)C2)c(C)c(C#N)c1=O (centres undefined) | 1% (inactive) |  |
| O=c1c2[nH]c3ccc(Cl)cc3c2ncn1Cc1ccccn1 | -22.3% (inactive) |  |
